Hits are enriched below; roughly 3.5% of the tested compounds scored in any of these assays.
MITF primary: blocks human microphthalmia-associated transcription factor. inhibition, % at 2.6 µM. O75030. 650,000 tested, 0.91% active. AlphaScreen MITF homodimerization, bead proximity signal. AID 1259374; in the data active = inhibition above about 50%
TEAD-YAP block: TEAD-YAP interaction inhibition; HEK-TIYL cells, TEAD-Gal4/YAP UAS-luciferase luminescence; inhibition, % at 9.12 µM; 640,000 tested, 1.4% active; AID 1259422; in the data active = inhibition above about 32%
FBW7 act: human FBW7 E3 ligase activation, primary screen. AlphaScreen FBW7–phospho-cyclin E peptide binding, activator screen. normalized activity (activation), % at 26.1 µM. 650,000 tested, 0.13% active; in the data active = normalized activity above about 1.9%;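 note: purified mutant Fbw7 with reduced substrate affinity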
GPR151 ag: activators of human GPR151 | activation, % at 11.2 µM | Q8TDV0 | PathHunter beta-arrestin GPR151 cells, luminescence | 650,000 tested, 1% active; in the data active = activation above about 4.9%
Target sequence (Q8TDV0 whole entry, looked up): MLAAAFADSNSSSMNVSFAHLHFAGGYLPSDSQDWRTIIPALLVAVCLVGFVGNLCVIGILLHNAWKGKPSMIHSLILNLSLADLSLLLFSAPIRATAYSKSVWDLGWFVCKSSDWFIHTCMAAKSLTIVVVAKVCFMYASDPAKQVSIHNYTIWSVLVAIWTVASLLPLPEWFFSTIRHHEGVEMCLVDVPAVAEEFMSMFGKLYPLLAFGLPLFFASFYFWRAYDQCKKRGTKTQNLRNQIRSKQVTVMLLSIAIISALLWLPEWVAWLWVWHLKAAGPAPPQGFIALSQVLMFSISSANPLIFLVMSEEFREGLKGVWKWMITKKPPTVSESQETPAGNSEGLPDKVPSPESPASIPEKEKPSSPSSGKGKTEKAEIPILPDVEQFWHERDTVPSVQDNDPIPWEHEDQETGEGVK
GPR151 conf act: human GPR151 activation, confirmation screen; shares compounds with GPR151 ag; GPR151 PathHunter beta-arrestin cells, luminescence, 90 min; % of EA-reagent control over plate median; activation, % at 11.2 µM; 6,700 tested, under 10 active;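 active = mean percent activation across replicates above the confirmation screen cutoff of 4.91%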
GPR119 ag: activates human GPR119 in a GPR151 counter-screen | AID 1508611 | activation, % at 11.2 µM | shares compounds with GPR151 ag | 6,700 tested, 0.3% active | GPR119 PathHunter beta-arrestin cells, luminescence, 90 min; 0 = compound-well median, 100 = enzyme-acceptor control;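 active = mean percent activation in the counterscreen above 29.09%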;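 note: counterscreen on off-target GPR119 to flag nonselective hits from the GPR151 activator screen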
A number is an active result; i = inactive; nt = no result shown; ! = not active in a repeat.

SMILES	MITF primary	TEAD-YAP block	FBW7 act	GPR151 ag	GPR151 conf act	GPR119 ag
Cc1cccc(Nc2nc(-c3c(C)nc4cc(C)ccn34)cs2)c1	i	i	i	i	nt	nt
Cc1ccc(-c2csc(N3C(=O)CNC3=S)n2)cc1	i	i	i	5.7	i	i
CC1(C(=O)O)CCC2C(Br)=CC21C (stereo not given)	i	i	i	i	nt	nt
CC(C)c1ccc(NC(=O)CN(c2ccc(Cl)cc2)S(C)(=O)=O)cc1	i	i	i	6.2	i	i
CC(C)CC1NC(=O)N(CC(=O)Nc2cccc(I)c2)C1=O (stereo not given)	i	i	i	8.8	i	i
CCC(C)(O)c1cn(Cc2ccccc2)nn1 (stereo not given)	i	i	i	i	nt	nt
CCOCC(=O)Nc1cc([N+](=O)[O-])ccc1C	i	i	i	6.2	i	i
COc1ccc(-c2c3c(=O)n(C)c(=O)n(C)c3cn2-c2cc(C)ccc2O)cc1	i	i	i	5.4	i	i
Cc1cc(NC(=O)COC(=O)CC2CCCCC2)no1	i	i	i	5.0	i	i
CC(=O)N1CCc2c(sc(NC(=O)C(C)(C)C)c2C(N)=O)C1	i	i	i	6.4	i	i
N[n+]1cnn(CC(=O)c2ccc(Cl)cc2Cl)c1	i	i	i	i	nt	nt
Cc1ccccc1Oc1nc2c(C)cccn2c(=O)c1/C=C(\C#N)C(=O)NC1CCCC1	i	i	i	i	nt	nt
Cc1ccc(-c2c3c(nc4sc(C(=O)Nc5ccccc5)c(N)c24)CCCC3)cc1	i	i	i	i	nt	nt
CCCCN1C(=O)c2ccc(C(=O)Nc3cc(Cl)ccc3C(=O)O)cc2C1=O	i	i	i	7.2	i	i
O=C(CCCn1cccc1)Nc1ccc(F)cc1F	i	i	i	6.7	i	i
COc1ccccc1C(=O)Nc1cccc(N(C)C)c1	i	i	i	16	i	i
Cc1ccc(C2C(C#N)=C(N)N(N(C)C)C3=C2C(=O)CCC3)cc1 (stereo not given)	i	i	i	i	nt	nt
O=C(c1cc(Cl)cc(Cl)c1)N1CCN(C(=O)c2cc(Cl)cc(Cl)c2)CC1	i	i	i	i	nt	nt
CN1CCN(c2ccc(-c3nc(NCCOc4ccccc4)c4ncn(-c5ccsc5)c4n3)cc2)CC1	i	i	i	i	nt	nt
N#Cc1ccccc1CN1CCC(Oc2cccc(-c3cccnc3)c2)CC1	i	i	i	5.2	i	i
COC(=O)c1cccc(-n2cc(-c3ccccc3)c(-c3ccnc(Nc4ccc(-n5nc(C)nc5C)cc4)c3)n2)c1	i	i	i	i	nt	nt
CS(=O)(=O)N(CC(=O)Nc1cccc(Cl)c1Cl)c1cccc(F)c1	i	i	i	5.3	i	i
CN(CCO)C(=O)c1cc(COc2cccc3cnccc23)on1	i	i	i	6.7	i	i
COc1ccccc1NC(=O)CC(O)(C(F)(F)F)C(F)(F)F	i	i	i	5.8	i	i
CCOC(=O)C1=C(C)Nc2nc(SCc3cccnc3)nn2C1c1ccc(OC)cc1 (stereo not given)	i	i	i	8.0	i	i
SMILES	MITF primary	TEAD-YAP block	FBW7 act	GPR151 ag	GPR151 conf act	GPR119 ag
COc1ccc(NC(=O)N2CCC(CN3CCOCC3)CC2)cc1OC	i	i	i	6.9	i	i
O=C1CCCC2=C1C(c1cc3c(cc1[N+](=O)[O-])OCO3)Nc1ccccc1N2 (stereo not given)	i	i	i	i	nt	nt
Cc1c(-c2ccccc2)sc2nc[nH]c(=O)c12	i	i	i	12	i	i
COCCNC(=O)Cn1c(=O)oc2cc(S(=O)(=O)N3CCCC3)ccc21	i	i	i	i	nt	nt
O=S(=O)(Cc1ccccc1)N1CCCC(N2CCOCC2)C1 (stereo not given)	i	i	i	20	i	i
COc1ccccc1CNC(=O)CSc1cc(C)[nH]c(=O)n1	i	i	i	12	i	i
COC(=O)C(CCSC)NC(=O)c1ccccc1F (stereo not given)	i	i	i	6.9	i	i
CCOC(=O)c1sc2ncccc2c1N	i	i	i	i	nt	nt
COCc1ccc(CNc2nc(C)c(-c3ccn(C)n3)s2)o1	i	i	i	i	nt	nt
CC(=O)n1c(SCC(=O)Nc2ccc(C(C)C)cc2)nc2ccccc21	i	i	i	6.8	i	i
Cc1ccc(/C=C/C(=O)n2nc(C)cc2C)cc1	i	i	i	i	nt	nt
COc1cccc(C(=O)COC(=O)c2ccc3c(c2)OCO3)c1	i	i	i	5.3	i	i
CCC(CO)Nc1ccc2ncc(-c3cccc(N(C)C)c3)n2n1 (stereo not given)	i	i	i	6.4	i	i
Cc1nnc(SCC(=O)NCCC(c2ccccc2)c2ccccc2)s1	i	i	i	5.0	i	i
O=C(Nc1cccc([N+](=O)[O-])c1)c1ccco1	i	i	i	i	nt	nt
O=C1Nc2ccccc2/C1=C/C=C/c1ccco1	i	i	i	i	nt	nt
Cc1cccc(NS(=O)(=O)c2cc(C(=O)Nc3ccccc3[N+](=O)[O-])c(Cl)cc2Cl)c1	i	i	i	i	nt	nt
CC(C)OCCCNC(=O)CC1C(=O)NCCN1C (stereo not given)	i	i	i	5.8	i	i
c1cncc(-c2nc(N3CCCC3)c3ccccc3n2)c1	i	i	i	i	nt	nt
CN1C(=O)c2ccccc2C(C(=O)NC2CCCCCC2)C1c1cccs1 (stereo not given)	i	i	i	i	nt	nt
O=S(=O)(NCC(c1ccco1)S(=O)(=O)c1ccc(F)cc1)c1cccs1 (stereo not given)	i	i	i	11.1	i	i
CCCN1C(=S)NC2c3ccccc3OC1(C)C2C (stereo not given)	i	i	i	7.5	i	i
CCOC(=O)c1c(N)sc(C(=O)Nc2ccccc2C(F)(F)F)c1C	i	i	i	i	nt	nt
NC(=O)c1cccc(N)c1	i	i	i	6.2!	i	i
O=C(O)CC1c2ccccc2CCN1S(=O)(=O)c1ccc(Cl)cc1 (stereo not given)	i	i	i	6.0	i	i
SMILES	MITF primary	TEAD-YAP block	FBW7 act	GPR151 ag	GPR151 conf act	GPR119 ag
COCCNC(=O)c1ccccc1NC(=O)Nc1cccc(Cl)c1	i	i	i	i	nt	nt
CCc1nn(CC(=O)OC(C)C)c(=O)c2cc3oc(C)cc3n12	i	i	i	5.4	i	i
CC(C)NC(=O)c1ccc2c(=O)n(Cc3ccc(Cl)cc3)c(=S)[nH]c2c1	i	i	i	6.1	i	i
Cn1nccc1Nc1cccc(C(=O)NCCOc2ccccc2)n1	i	i	i	11	i	i
COc1ccc(OC)c(/C=N/N=C2\NC(=O)C(CC(=O)Nc3ccccc3)S2)c1 (stereo not given)	i	i	i	i	nt	nt
COc1cc2sc(=NC(=O)C3COc4ccccc4O3)n(C)c2cc1OC (stereo not given)	i	i	i	6.6	i	i
Cc1ccc(C(NC(=O)NCCCN2CCOCC2)=C(Cl)Cl)cc1F	i	i	i	i	nt	nt
CCCCCOC(=O)Cn1c(N2CCN(C)CC2)nc2c1c(=O)[nH]c(=O)n2C	i	i	i	i	nt	nt
COC(=O)c1ccc(/C=C(\C#N)c2nc3ccccc3[nH]2)cc1	i	i	i	i	nt	nt
